Source: PubChem BioAssay (several laboratories)
This is a sample that favours compounds with a hit; in the whole collection about 0.65% have one here.
Sa RN4220 lethal = S. aureus RN4220 growth inhibition; 330,000 tested, 0.33% active; OD600, 16 h; inhibition, % (no concentration beside the values); AID 1259311; in the data active = inhibition above about 85%
BJeLR viability = BJeLR cell viability loss; BJeLR (HRASV12) viability, CellTiter-Glo ATP luminescence, 48 h; inhibition, % (no concentration beside the values); 300,000 tested, 0.17% active; AID 1554; in the data active = inhibition above about 50%
ugtP null kill = growth inhibition of S. aureus ugtP deletion strain | S. aureus RN4220 ugtP deletion, OD600 growth, 16 h | 330,000 tested, 0.54% active | growth inhibition, % (test concentration not listed); in the data active = growth inhibition above about 68%
Of the large screens only hits and unclear results are named; the others gave an inactive call.

COc1cc(NC(=O)c2cccs2)c(OC)cc1NC(=O)CCC(=O)Nc1ccc2ncccc2c1	BJeLR viability 58
Cc1cc(Sc2nc(N(C)C)nc(N(C)C)n2)nc(Cl)n1	none
Cc1ccc2c(c1)sc(-c1ccc(N(C)C)cc1)[n+]2C	Sa RN4220 lethal 100, ugtP null kill 101
O=C(CN1C(=O)CN=C(c2ccccc2)c2ccccc21)NCc1ccco1	none
CCOc1cc(C=NNC(=O)CC(=O)NCCc2ccccc2)ccc1O	none (no result: BJeLR viability)
COc1ccc(-c2nc3oc4cc(OC)ccc4c(=O)c3c(=O)n2Cc2ccco2)cc1	ugtP null kill 98
CCOc1cc(/C=C2\SC(=S)N(NS(=O)(=O)c3ccc(C)cc3)C2=O)ccc1O	Sa RN4220 lethal 85
O=C1ON=C(c2ccccc2)/C1=C\c1ccco1	none
Cc1cc(Cl)c2ccc3ccccc3c2n1	none
O=C(Nc1ccc(F)c(Cl)c1)N1CCCCCC1	none
O=C(CCn1[nH]c(=O)c2ccccc2c1=O)NCCO	none
COc1ccccc1C1CC(=O)Oc2cc(C)c(Br)c(C)c21 (stereo not given)	ugtP null kill 86 (no result: BJeLR viability)
CC(NC(=O)Nc1nnc(C(F)(F)F)s1)(C(F)(F)F)C(F)(F)F	ugtP null kill 83.2
CN(C)c1ccc(-c2nn3c(-c4ccccc4Cl)nnc3s2)cc1	none
CCc1nnc(NC(=O)CSc2ccc(-c3ccc(F)cc3)nn2)s1	none (no result: Sa RN4220 lethal, ugtP null kill)
CCCNC(=O)C1CC(c2ccccc2[N+](=O)[O-])=NO1 (stereo not given)	none
Cc1ccc2[nH]cc(C(=O)CN3CCN(C)CC3)c2c1	none
N#CC(=NNc1ccc(Cl)cc1)C(N)=S	ugtP null kill 88.1 (no result: BJeLR viability)
Cc1ccc(C2CC2c2n[nH]c(=S)n2-c2ccc(C)cc2)cc1 (stereo not given)	none
Cc1ccc(CS/C(Nc2ccccc2C)=C(\C#N)C(N)=O)c(C)c1	ugtP null kill 95
CCCCC(=O)Nc1cnc(NC(=O)c2ccco2)cc1C	none
COc1cccc(NC(=O)C2C3C=CC4(O3)C2C(=O)N(C2CC2)C4C(=O)NC2CCCCC2C)c1 (stereo not given)	none
CCc1cc2c(=O)[nH]c(N3CCOCC3)nc2s1	none
COc1ccc2c(c1)C(C)=CC(C)(C)N2S(=O)(=O)c1ccc(NC(C)=O)cc1	none (no result: Sa RN4220 lethal, ugtP null kill)
Cn1nc(CC(=O)NC2CCCCCC2)c2ccccc2c1=O	none
Cc1ccc(NC(=S)NN=Cc2c(C)[nH]c3ccccc23)cc1	Sa RN4220 lethal 92, ugtP null kill 88 (no result: BJeLR viability)
C(#Cc1ccccc1)C[N+]1(CC#Cc2cccc3ccccc23)CCCC1	ugtP null kill 98.5
O=C(O)c1ccc(CN2C(=O)c3cccc4c([N+](=O)[O-])ccc(c34)C2=O)cc1	BJeLR viability 73, ugtP null kill 97
COc1ccc(OCC(=O)Nc2ccc(NC(=O)c3cccs3)c(OC)c2)cc1	none
Cc1ccsc1C=NNC(=O)c1nnn(-c2nonc2N)c1C	none (no result: BJeLR viability)
Fc1ccccc1NC(=S)Nc1cccc2cnccc12	none
Nc1ncc(S(=O)(=O)c2ccc([N+](=O)[O-])cc2)s1	Sa RN4220 lethal 97.6, ugtP null kill 96.3 (no result: BJeLR viability)
C#CCN1C(=O)C2(C(C#N)=C(N)OC(C)=C2C(=O)OCc2ccccc2)c2ccccc21 (stereo not given)	none
COc1cccc(-c2coc3c(C)c4oc(=O)c(CCC(=O)O)c(C)c4cc23)c1	Sa RN4220 lethal 100, ugtP null kill 100
COCc1cc(N2CCCCC2)nc(-c2ccccc2)n1	none
CCCCCc1ccc(OCCCC[n+]2cccc(C)c2)c(CCCCC)c1	none (no result: Sa RN4220 lethal, ugtP null kill)
NC1=NCC(CC2CCCCC2)N1CCc1cc(C(F)(F)F)cc(C(F)(F)F)c1 (stereo not given)	Sa RN4220 lethal 101, ugtP null kill 101 (no result: BJeLR viability)
CCOc1cccc(C=NNc2ccc(S(=O)(=O)N(CC)CC)cn2)c1O	ugtP null kill 100 (no result: BJeLR viability)
C=CCN1CN(S(=O)(=O)c2cccs2)c2nc3ccccc3nc21	none (no result: BJeLR viability)
O=C(CN1CCN(c2cccc(C(F)(F)F)c2)CC1)N(C1CC1)C1CCS(=O)(=O)C1 (stereo not given)	none (no result: BJeLR viability)
O=C(O)c1ccc(Nc2cc(Cl)c3nonc3c2[N+](=O)[O-])cc1	none (no result: Sa RN4220 lethal, ugtP null kill)
COC(=O)C1CN(C#N)N(c2ccc(Cl)cc2)C12c1ccccc1-c1ccccc12 (stereo not given)	Sa RN4220 lethal 90, BJeLR viability 84, ugtP null kill 96
CCN(CC)c1ccc(NC(=O)COC(=O)CCC(=O)c2cccs2)cc1	none (no result: BJeLR viability)
Cc1ccc(C(=O)Nc2ccc(N3CCOCC3)c3nonc23)cc1[N+](=O)[O-]	none
CCCn1cnc2c(SCCc3ccccc3)nc(N)nc21	none (no result: BJeLR viability)
Cc1cc(C)c2c(CCl)cc(=O)oc2c1	BJeLR viability 56 (no result: Sa RN4220 lethal, ugtP null kill)
Cc1ccc2[nH]cc(CCNC(=O)c3ccc4c(c3)OCO4)c2c1	none
Cc1cccc(NC(=S)N=Nc2c(O)[nH]c3ccccc23)c1	Sa RN4220 lethal 99, ugtP null kill 95
COc1ccc(NC(=O)/C=C/c2ccccc2)c([N+](=O)[O-])c1	none
COc1ccc(C)cc1Nc1n[n+](-c2ccccc2)c(-c2ccc(N(C)C)cc2)s1	none
CCC1=Nc2cc(C(=O)NCc3ccco3)ccc2Sc2ccc(C)cc21	BJeLR viability 61.7
CN(C)CCCNc1cc(C(C)(C)C)nc2c(-c3ccc(Cl)cc3)cnn12	Sa RN4220 lethal 101, ugtP null kill 100
COc1ccc(C(=O)Cc2cc(OC)c(OC)cc2[N+](=O)[O-])c(OC)c1	none
O=C(Cn1c(=S)[nH]c2ccccc2c1=O)N1CCC2(CC1)OCCO2	none (no result: BJeLR viability)
COC(=O)CN1C(=O)C(O)(CC(=O)c2ccc(Br)cc2)c2ccccc21 (stereo not given)	none
O=C(NN=Cc1ccc(O)cc1)c1ccncc1	none (no result: BJeLR viability)
O=[N+]([O-])c1c(Nc2cccc(O)c2)cc(Cl)c2nonc12	BJeLR viability 79 (no result: Sa RN4220 lethal, ugtP null kill)
Cc1ccc(C(=O)O)cc1N1C(=O)c2cccc3c([N+](=O)[O-])ccc(c23)C1=O	none (no result: Sa RN4220 lethal, ugtP null kill)
Oc1ccc(Cl)cc1/C=C/c1ccc2cccc(O)c2n1	none
O=C(COC(=O)C1(c2ccc(Cl)cc2)CCCC1)N1CCc2ccccc21	none
CNc1cc(Cl)c2nonc2c1[N+](=O)[O-]	Sa RN4220 lethal 94, ugtP null kill 98
FC(F)(F)c1nnc2c(Sc3ccccc3)nc3ccccc3n12	none
COc1cc(SC)ccc1C(=O)NCCOc1ccc(Cl)cc1	none
CC(C)(C)c1cc(NCc2ccccn2)n2ncc(-c3ccc(Cl)cc3)c2n1	none
CN(C)c1ccc(C(=S)NC2CCCCC2)cc1	none
COc1ccc2c(=O)c3c(=O)n(Cc4ccco4)c(-c4ccco4)nc3oc2c1	none
COc1cc(/C=C2\SC(=S)N(NS(=O)(=O)c3ccc(C)cc3)C2=O)cc(OC)c1OC	none
Cc1ccccc1NC(=O)NC1CCCCCCC1	none
O=C(NNc1nc(-c2ccccc2)c2cc(Br)ccc2n1)c1ccc(S(=O)(=O)N2CCCCC2)cc1	none
CC(C)c1nc2ccccc2n1CCC(=O)O	none
CSc1nnc(-c2ccccc2)n1C	none
O=C(NN=Cc1ccc2c(c1)OCO2)c1ccn(Cc2ccc(Cl)cc2)n1	none (no result: BJeLR viability)
